Measured values from PubChem BioAssay.
Values without a mark were called inactive. Active and inactive are the calls of the source.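 How the source made its calls, unless noted: active means inhibition above 50%; inactive means the rest.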

Experiment: antimalarial activity against Dd2 strain (AID 2302;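 active means growth inhibition above 50% at the single 2 µM test dose, taken to imply half-maximal potency below 2 µM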;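 further: 0% = DMSO untreated growth and 100% = chloroquine plus artemisinin killed control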)
Conditions: P. falciparum Dd2 in RBCs, LDH growth readout, 72 h; at 2 µM; stronger effect = higher value

Structure (SMILES)	growth inhibition
CC(C)c1ccc(NC(=O)Nc2ccc(CCNCCCc3ccccc3)cc2)cc1	56% (active)
CC(C)NCc1cccc(-c2cccc(NC(=O)c3cccc(Cl)c3)c2)c1	38%
CC[C@@H]([C@@H](Cc1cc2ccccc2s1)C(=O)N[C@@H](CCCCNC(=O)OCc1ccccc1)C(=O)Nc1ccccn1)N(O)C=O	70% (active)
Cc1cccc2[nH]c(-c3cccc(-c4ccc(NC(=O)Nc5ccc(F)c(F)c5F)cc4)c3)nc12	100% (active)
C=CCNC(=O)CCCN=C(N)N	12%
O=C(Nc1cccc(F)c1)c1ccc(C(=O)NC2CCN(CC3CCCCC3)CC2)cc1	16%
COc1ccc(CCCc2nc(N)nc(N)c2-c2ccc(Cl)cc2)cc1	0%
CN1CCN(CCCN(Cc2cccc(-c3ccc(CNCCc4ccccc4)cc3)c2)C(=O)c2cccs2)CC1	97% (active)
O=C(Nc1cccc(CN2CCN(C(=O)c3cccc(Cl)c3)CC2)c1)c1ccco1	94% (active)
CN1CCN(c2cccc(-c3nnc(-c4ccc(OCC(=O)NCc5ccc(C(F)(F)F)cc5)c([N+](=O)[O-])c4)o3)c2)CC1	44%
CCn1c(-c2cc(C)on2)nc2cnc(Oc3ccc(C(=O)N4CC(=O)N(C)C4C(C)(C)C)cc3)cc21 (stereo not given)	57% (active)
O=C(NCCCCCCNCc1ccc(-c2ccccc2)cc1)Nc1ccc(Cl)c(Cl)c1	2%
O=C(Nc1ccc(Oc2cccnc2)cc1)C1CCN(Cc2cc(Cl)ccc2O)CC1	1%
CN1Cc2cc(NC(=O)/C=C/c3ccccc3Cl)ccc2C(C)(C)C1	96% (active)
COc1ccc2c(NN=C(C)c3ccccn3)cc(C)nc2c1	51% (active)
c1ccc2[nH]c(-c3ccc(-c4ccc(CN5CCC(N6CCCCC6)CC5)cc4)s3)nc2c1	100% (active)
Cc1cc(C)cc(OCC(O)CN(Cc2cc(Cl)cc(Cl)c2)C(=O)Nc2ccc([N+](=O)[O-])cc2)c1 (stereo not given)	38%
O=c1cc(NCCCNCc2cc(C(F)(F)F)ccc2F)[nH]c2ccccc12	43%
CC(NCC(O)Cn1c2ccccc2c2ccccc21)c1ccccc1 (stereo not given)	85% (active)
Cc1c(C(=O)N(C)C)sc2c1c(=O)n(Cc1ccccc1)c(=O)n2CC(=O)Nc1ccccc1F	98% (active)

Structure (SMILES)	growth inhibition
C=CCC(C(=O)Nc1ccnc2ccc(OC)cc12)C1CCN(CCCCCCC)CC1 (stereo not given)	84% (active)
Cc1cccc(NC(=O)Nc2cccc(-c3ccc(-c4nc5ccc(C(F)(F)F)cc5[nH]4)cc3)c2)c1	94% (active)
CCc1cc(Cc2cnc(N)nc2N)cc(CC)c1OC	12%
CCCCCCCN(CCCCCCC)CCCC(=O)Nc1ccnc2ccc(OC)cc12	98% (active)
CC(C)CCNCc1ccc(OCc2cccc(COc3ccc(CNCCC(C)C)cc3I)c2)c(I)c1	49%
CCCCCc1cc(O)c2c(c1)OC(C)(C)C=C2C1=CCN(Cc2ccsc2)CC1	48%
Clc1cc(Nc2ncnc3sc(C#C[C@H]4CCCN4)cc23)ccc1OCc1cccnc1Cl	93% (active)
Oc1ccc(CCCNc2nc(NCc3cccc4ccccc34)nc(N3CCCNCC3)n2)cc1	62% (active)
Cc1noc(C)c1-c1ccc2c(Nc3ccccc3C(C)(C)C)c(C(=O)NCc3ccc4c(c3)OCO4)cnc2c1	88% (active)
CCN(CC)CCOc1ccc(C(O)(C#CC(O)(c2ccccc2)c2ccc(OCCN(CC)CC)cc2)c2ccccc2)cc1 (stereo not given)	99% (active)
COc1ccc(-n2ncc(C(=O)N3CCC4(C3)C(=O)N(c3ccccc3)c3ccccc34)c2C)cc1 (stereo not given)	91% (active)
O=S(=O)(Nc1cccc(CCN2CCC(N3CCCCC3)CC2)c1)c1ccc2c(c1)OCCO2	5%
CN1CCN(CC(=O)Nc2ccc(-c3cccc(-c4nc5ccc(F)cc5[nH]4)c3)cc2)CC1	100% (active)
CC(C)(C)NC(=O)c1ccc(Oc2ccc(OC(F)(F)F)cc2)c(NC(=O)C(C)(C)C)c1	2%
CCCCCN1CCCC(CNS(=O)(=O)c2cccc(C(=O)Nc3ccc(C(F)(F)F)cc3)c2)C1 (stereo not given)	2%
O=C(NCCNc1ccnc(NCc2ccc(F)cc2)n1)c1cc2ccccc2s1	17%
NC1CCN(Cc2cccc(-c3ccc(-c4nc5ccccc5[nH]4)s3)c2)C1 (stereo not given)	62% (active)
Cc1[nH]c(C)c(-c2ccc(OCc3cccc(C(F)(F)F)c3)nc2)c(=O)c1Br	97% (active)
CCSc1nnc(C2CCCN(CC(=O)Nc3cc(C(F)(F)F)ccc3Cl)C2)n1CC (stereo not given)	96% (active)
Cc1cc(NN=Cc2cccc(F)c2)c2ccc(F)cc2n1	99% (active)

Experiment: human hepatoma cell viability loss – ATP luminescence, cytotoxicity control for P. falciparum antimalarial project, primary screen (AID 2303);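 further: 0% = DMSO wells and 100% = digitonin-killed cells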
Conditions: HepG2 viability, 24-48 h, at 10 µM, stronger effect = higher value

Structure (SMILES)	inhibition
CC(C)c1ccc(NC(=O)Nc2ccc(CCNCCCc3ccccc3)cc2)cc1	22%
CC(C)NCc1cccc(-c2cccc(NC(=O)c3cccc(Cl)c3)c2)c1	36%
CC[C@@H]([C@@H](Cc1cc2ccccc2s1)C(=O)N[C@@H](CCCCNC(=O)OCc1ccccc1)C(=O)Nc1ccccn1)N(O)C=O	36%
Cc1cccc2[nH]c(-c3cccc(-c4ccc(NC(=O)Nc5ccc(F)c(F)c5F)cc4)c3)nc12	61% (active)
C=CCNC(=O)CCCN=C(N)N	-9%
O=C(Nc1cccc(F)c1)c1ccc(C(=O)NC2CCN(CC3CCCCC3)CC2)cc1	22%
COc1ccc(CCCc2nc(N)nc(N)c2-c2ccc(Cl)cc2)cc1	65% (active)
CN1CCN(CCCN(Cc2cccc(-c3ccc(CNCCc4ccccc4)cc3)c2)C(=O)c2cccs2)CC1	86% (active)
O=C(Nc1cccc(CN2CCN(C(=O)c3cccc(Cl)c3)CC2)c1)c1ccco1	7%
CN1CCN(c2cccc(-c3nnc(-c4ccc(OCC(=O)NCc5ccc(C(F)(F)F)cc5)c([N+](=O)[O-])c4)o3)c2)CC1	35%
CCn1c(-c2cc(C)on2)nc2cnc(Oc3ccc(C(=O)N4CC(=O)N(C)C4C(C)(C)C)cc3)cc21 (stereo not given)	44%
O=C(NCCCCCCNCc1ccc(-c2ccccc2)cc1)Nc1ccc(Cl)c(Cl)c1	14%
O=C(Nc1ccc(Oc2cccnc2)cc1)C1CCN(Cc2cc(Cl)ccc2O)CC1	37%
CN1Cc2cc(NC(=O)/C=C/c3ccccc3Cl)ccc2C(C)(C)C1	12%
COc1ccc2c(NN=C(C)c3ccccn3)cc(C)nc2c1	33%
c1ccc2[nH]c(-c3ccc(-c4ccc(CN5CCC(N6CCCCC6)CC5)cc4)s3)nc2c1	26%
Cc1cc(C)cc(OCC(O)CN(Cc2cc(Cl)cc(Cl)c2)C(=O)Nc2ccc([N+](=O)[O-])cc2)c1 (stereo not given)	-3%
O=c1cc(NCCCNCc2cc(C(F)(F)F)ccc2F)[nH]c2ccccc12	0%
CC(NCC(O)Cn1c2ccccc2c2ccccc21)c1ccccc1 (stereo not given)	37%
Cc1c(C(=O)N(C)C)sc2c1c(=O)n(Cc1ccccc1)c(=O)n2CC(=O)Nc1ccccc1F	13%

Structure (SMILES)	inhibition
C=CCC(C(=O)Nc1ccnc2ccc(OC)cc12)C1CCN(CCCCCCC)CC1 (stereo not given)	20%
Cc1cccc(NC(=O)Nc2cccc(-c3ccc(-c4nc5ccc(C(F)(F)F)cc5[nH]4)cc3)c2)c1	44%
CCc1cc(Cc2cnc(N)nc2N)cc(CC)c1OC	3%
CCCCCCCN(CCCCCCC)CCCC(=O)Nc1ccnc2ccc(OC)cc12	43%
CC(C)CCNCc1ccc(OCc2cccc(COc3ccc(CNCCC(C)C)cc3I)c2)c(I)c1	99% (active)
CCCCCc1cc(O)c2c(c1)OC(C)(C)C=C2C1=CCN(Cc2ccsc2)CC1	20%
Clc1cc(Nc2ncnc3sc(C#C[C@H]4CCCN4)cc23)ccc1OCc1cccnc1Cl	9%
Oc1ccc(CCCNc2nc(NCc3cccc4ccccc34)nc(N3CCCNCC3)n2)cc1	98% (active)
Cc1noc(C)c1-c1ccc2c(Nc3ccccc3C(C)(C)C)c(C(=O)NCc3ccc4c(c3)OCO4)cnc2c1	37%
CCN(CC)CCOc1ccc(C(O)(C#CC(O)(c2ccccc2)c2ccc(OCCN(CC)CC)cc2)c2ccccc2)cc1 (stereo not given)	81% (active)
COc1ccc(-n2ncc(C(=O)N3CCC4(C3)C(=O)N(c3ccccc3)c3ccccc34)c2C)cc1 (stereo not given)	45%
O=S(=O)(Nc1cccc(CCN2CCC(N3CCCCC3)CC2)c1)c1ccc2c(c1)OCCO2	8%
CN1CCN(CC(=O)Nc2ccc(-c3cccc(-c4nc5ccc(F)cc5[nH]4)c3)cc2)CC1	18%
CC(C)(C)NC(=O)c1ccc(Oc2ccc(OC(F)(F)F)cc2)c(NC(=O)C(C)(C)C)c1	-11%
CCCCCN1CCCC(CNS(=O)(=O)c2cccc(C(=O)Nc3ccc(C(F)(F)F)cc3)c2)C1 (stereo not given)	27%
O=C(NCCNc1ccnc(NCc2ccc(F)cc2)n1)c1cc2ccccc2s1	6%
NC1CCN(Cc2cccc(-c3ccc(-c4nc5ccccc5[nH]4)s3)c2)C1 (stereo not given)	36%
Cc1[nH]c(C)c(-c2ccc(OCc3cccc(C(F)(F)F)c3)nc2)c(=O)c1Br	37%
CCSc1nnc(C2CCCN(CC(=O)Nc3cc(C(F)(F)F)ccc3Cl)C2)n1CC (stereo not given)	0%
Cc1cc(NN=Cc2cccc(F)c2)c2ccc(F)cc2n1	2%
